Data as given in ChEMBL document CHEMBL4513216, “Probing the Open Global Health Chemical Diversity Library for Multistage-Active Starting Points for Next-Generation Antimalarials” (ACS Infect Dis, 2020).
The whole screen tested about 65,000 compounds, of which about 2,100 (3.2%) showed an effect of 50% or more. The median lay at about -52%. The sample holds strong results, similar compounds and a random draw of the others, so the mix is not that of the screen.

The compounds below were run on Plasmodium falciparum (assay: Screen against P. falciparum Asexual Blood Stage (ABS), at 5uM). Conditions: tested at 5 uM.
Format: functional, Dd2
Work on Brc1ccc(C2(CNCc3cc[nH]c3)CCOCC2)cc1 yielded an INHIBITION of 74.5%. For CN1Cc2ccccc2NC(=O)C12CCNC2 (stereo unspecified), the INHIBITION was -33.4%. CC(C)OC(=O)N1C[C@@H]2CC[C@H]1CN(Cc1cccnc1)C2 was tested, and the INHIBITION was -128%. Compound N[C@H]1CN(CCOc2ccc(F)cc2)C[C@@H]1C1CC1 has an INHIBITION of 76.5%. In the case of c1ccc2nc(CN3CCCC3c3noc(C4CC4)n3)ccc2c1 (stereo unspecified), the INHIBITION is reported as 72.7%. CO[C@@H]1CCN(c2ncc(F)cn2)[C@@H]2CN(CC3CC3)C[C@@H]21 showed an INHIBITION of 6.1%. CCN(CC)C(=O)C1CCC2(CCNCC2)CO1 (stereo unspecified) gave an INHIBITION of -31.8%. CC(C)N1CCOC(c2ccnc(N(C)C)n2)C1 (stereo unspecified) gave an INHIBITION of -133%. Compound CCCn1ccnc1CN1CCCC1c1ccccn1 (stereo unspecified) has an INHIBITION of 86.8%. Work on O=C(C1CCOCC1)N1C[C@@H]2CC[C@H]1CN(Cc1ccncc1)C2 yielded an INHIBITION of -111%. For OCCN1CCN(Cc2cc3c(cc2Br)OCCO3)CC1, the INHIBITION was 1.48%. COCC(=O)NC(C)Cc1cccc(Cl)c1 (stereo unspecified) was tested, and the INHIBITION was -14.8%. Work on COCc1cncc2c1CCN(Cc1cnn(C)c1)C2 yielded an INHIBITION of -135%. For CO[C@@H]1CCN(Cc2ccoc2)C[C@@H]1Cc1ccccc1, the INHIBITION was 89%. Compound Cc1cc(CN2CC[C@]3(C[C@@H](OCC(=O)N(C)C)CO3)C2)no1 has an INHIBITION of -93%. Work on Cc1cc(C)c2c(NCCC34CCCN3CCC4)ncnc2n1 yielded an INHIBITION of -48.6%. With Cc1ccc(CC(=O)N2CCN(C3CCOC3=O)CC2)cc1 (stereo unspecified) the INHIBITION was -27.2%. Work on Cc1c(C2SCC(=O)Nc3c2c(O)nn3C2CCCC2)cnn1C (stereo unspecified) yielded an INHIBITION of -70.4%. N#Cc1ccc(CNCC2(c3ccccc3)CCOCC2)cc1 gave an INHIBITION of 83%. Cc1ccccc1CC(=O)N1CCN(C2CCOC2=O)CC1 (stereo unspecified) gave an INHIBITION of -126%. In the case of Cc1cc(C)c(N(CC(O)CNCc2ccccc2)S(C)(=O)=O)c(C)c1 (stereo unspecified), the INHIBITION is reported as 70.4%. CCN(Cc1cccnc1)CC1CCCO1 (stereo unspecified) gave an INHIBITION of -162%. Compound CSc1ccc(-c2nc(CN3CCC(CN)C3)c(C)o2)cc1 (stereo unspecified) has an INHIBITION of 83.05%. For CCCC12CN3CC(C)(CN(C1)C3c1[nH]c(=O)[nH]c(=O)c1C)C2=O (stereo unspecified), the INHIBITION was -167%. With COCCO[C@@H]1C[C@H]2CN(C(=O)c3cccnc3)CCN2C1 the INHIBITION was -84.1%. O=C(c1ccc2c(c1)COC2)N1CCC(Nc2ccccc2)CC1 was tested, and the INHIBITION was -162%. For Cc1cc(Oc2ccc(NC(=O)C3CC3)cc2)cc(C2CCNCC2)n1, the INHIBITION was 87.8%. C[C@@H]1CN(C2CCOC2)C[C@]12CCN(c1cccnc1)C2=O (stereo partly specified) gave an INHIBITION of -78.9%. Work on CN(C(=O)Cc1ccn(C)c1)C1CCCN(C2Cc3ccccc3C2)C1 (stereo unspecified) yielded an INHIBITION of -32.4%. For c1cc(CO[C@@H]2CC[C@H]3[C@H]2OCCN3Cc2ccoc2)ccn1, the INHIBITION was -169%. Work on CCc1ccccc1Nc1noc2c1CN(C(=O)CCOC)CC2 yielded an INHIBITION of 85.1%. With Cc1cccc(Nc2cccc(C3CCCN(Cc4ncc[nH]4)C3)n2)n1 (stereo unspecified) the INHIBITION was 89.4%. CO[C@H]1CNC[C@@H]1NC(=O)c1cc(C)nc2c(C)cc(C)cc12 showed an INHIBITION of 75.1%. In the case of COc1ccc2c(c1)c(C(=O)Nc1n[nH]c(C(C)C)n1)cn2C(C)C, the INHIBITION is reported as 22.8%. Work on CCN(CC)CCN1CCO[C@H]2[C@@H](OCc3ccccn3)CC[C@@H]21 yielded an INHIBITION of -115%. CNc1cc(C)nc(N2Cc3cnn(Cc4ccc(F)cc4)c3C2)n1 showed an INHIBITION of 91.9%. O=C(NCCc1c[nH]cn1)c1ccccc1C1CCNC1 (stereo unspecified) gave an INHIBITION of -101%. Work on COc1ncccc1CN1C[C@@H]2COC[C@]2(CNS(C)(=O)=O)C1 yielded an INHIBITION of -44.2%. Cc1csc(C2(NCC(O)COC(C)C)CCCC2)n1 (stereo unspecified) was tested, and the INHIBITION was -14.1%. N#Cc1cccc(C(=O)NS(=O)(=O)c2ccc(C#N)c(Cl)c2)c1 was tested, and the INHIBITION was -49.2%. For c1ccc(O[C@@H]2CC[C@H]3[C@H]2OCCN3CC2CCOCC2)nc1, the INHIBITION was -83.6%. NCC1(c2cccc(C(F)(F)F)c2)CCCC1 was tested, and the INHIBITION was 32.6%. Cn1ccnc1CN1CCN2C[C@H](Oc3cncnc3)C[C@H]2C1 showed an INHIBITION of -70.4%. In the case of CC(C)c1nc(N2CCN3CCCC3C2)c2cnn(C)c2n1 (stereo unspecified), the INHIBITION is reported as 12.9%. Compound Cn1cc(CN2CCCC(CCc3ccc(F)cc3)C2)cn1 (stereo unspecified) has an INHIBITION of 74.7%. Work on Cc1nc(N(C)C)nc2c1COCC21CCN(CC2CC2)C1 (stereo unspecified) yielded an INHIBITION of 50.3%. For Cc1ccsc1CN1C[C@@H]2CN(Cc3cccnc3)CCO[C@@H]2C1, the INHIBITION was -28.4%. Cc1ncsc1CN1CC[C@H]2C[C@H](c3ccncn3)O[C@@H]2C1 gave an INHIBITION of -37.3%. CN1CCCC1CNC(=O)CCCOc1ccc(Cl)cc1 (stereo unspecified) showed an INHIBITION of 78.2%. In the case of COc1cccc(CNc2cc(C)nc(-c3ccncc3)n2)c1OC, the INHIBITION is reported as 89.3%. O=C([C@H]1C[C@H]2OCC[C@H]2N(Cc2ccncc2)C1)N1CCCCO1 gave an INHIBITION of -62.9%. For Cc1cc(F)ccc1CN1CCC(O)(CN2CCCCC2)C1 (stereo unspecified), the INHIBITION was 78.8%. Work on CN1[C@@H]2CC[C@H]1CN(c1cc(Sc3cccs3)nc(N)n1)CC2 yielded an INHIBITION of 19.3%. Compound C/C(=C\c1ccco1)CN(C)C(C)Cc1ccccn1 (stereo unspecified) has an INHIBITION of -54.2%. Compound CC[C@@H]1N(CC2CC2)CCC[C@]12CCC(=O)N2 has an INHIBITION of -57.5%. Compound CC(C)Cc1ncc2c(n1)CN(C(=O)c1ccc(CN3CCCC3)o1)C2 has an INHIBITION of 70.3%. Compound CCC(=O)NCC(=O)NCC(C)(C)c1cccc(Br)c1 has an INHIBITION of 87.2%. COCc1cn(C[C@H]2CC3CCN2C[C@@H]3C(=O)Nc2ccccc2)nn1 (stereo partly specified) was tested, and the INHIBITION was -106%. CC(C)N(C)Cc1cncc2c1CCN(Cc1ccoc1)C2 showed an INHIBITION of -19.3%. Work on COc1ccc(CN2C[C@@H]3OCCN(c4ncccn4)[C@@H]3C2)cc1 yielded an INHIBITION of -2.3%. With COc1cccc(Cn2cc(C3=CCN(CC(=O)N(C)C)CC3)cn2)c1 the INHIBITION was -27.6%. CC(C)CN1CCC2(CCCNC2)C1=O (stereo unspecified) gave an INHIBITION of 10.8%. In the case of CCn1cc(NC(=O)N2CCN(C(=O)Oc3ccccc3)CC2)cn1, the INHIBITION is reported as -56.8%. Work on Cc1ncsc1CN1C[C@H](OCc2ccncc2)[C@H]2OCCC[C@H]21 yielded an INHIBITION of -47.7%. Work on O=C(Nc1ccccc1)[C@H]1C[C@H]2CN(Cc3cccnc3)C[C@@H]1O2 yielded an INHIBITION of -15%. In the case of CN(C)CCN1CC2(CCCN(c3ncc(Cl)cc3F)C2)CCC1=O (stereo unspecified), the INHIBITION is reported as 82.8%. Compound COc1ccc(CNC(C)c2ccc(Cl)cc2)c(OC)c1OC (stereo unspecified) has an INHIBITION of 80.9%. COc1cc(C2SCC(=O)Nc3[nH]ncc32)cc2c1OCO2 (stereo unspecified) gave an INHIBITION of -86.5%. In the case of c1ccc(-c2ncc3c(n2)C2(CCN(CC4CC4)C2)COC3)cc1 (stereo unspecified), the INHIBITION is reported as 32%. In the case of Cn1cc(C2=CCN(CCCOc3ccc(C(N)=O)cc3)CC2)cn1, the INHIBITION is reported as -64.5%. In the case of CCc1ccc(C2c3nc[nH]c3CCN2Cc2nccn2CC)nc1 (stereo unspecified), the INHIBITION is reported as 90.1%. CC[C@H]1CN2CC[C@H]1C[C@@H]2CNCc1cccc(C#N)c1 showed an INHIBITION of 34.8%. CC1CCN(CC(=O)NC2CCN(C(C)c3ccccc3)CC2)CC1 (stereo unspecified) gave an INHIBITION of 84.3%. Work on Cc1ccc(C(=O)N2C[C@@H]3CCN(C(C)C)C[C@@H]3C2)cn1 yielded an INHIBITION of -25%. Work on CC(C)C(NC(=O)c1ccccc1F)C(=O)N1CCC2(CC1)OCCO2 (stereo unspecified) yielded an INHIBITION of -65.9%. CCCSCC(=O)N1C[C@@H]2CC[C@H]1CN(Cc1cccnc1)C2 was tested, and the INHIBITION was -60%. O=C(c1cscn1)N1CCN2C[C@H](OCc3cccnc3)C[C@H]2C1 showed an INHIBITION of -55.9%. For Fc1cccc(CN2CCOCC3(CCN(C4CCOCC4)C3)C2)c1 (stereo unspecified), the INHIBITION was 78.2%. Compound COc1cc(CNCC(O)c2cccc(F)c2)cc2c1OCO2 (stereo unspecified) has an INHIBITION of 92.4%. c1ccc(CN2C[C@H]3CCC[C@@]3(COCC3CC3)C2)nc1 was tested, and the INHIBITION was -64.4%. For COCCN1CCOCC12CCN(C(=O)c1ccncc1)CC2, the INHIBITION was -98.9%. O=C(N1CCOCC1)N1CCC2(CCNC2)C1 (stereo unspecified) was tested, and the INHIBITION was -12.3%. Compound c1ccc(-c2ncc(CN3CCC4(CCNCC4)C3)cn2)cc1 has an INHIBITION of 10.6%. CC(C)NC(=O)C1(Cc2ccccc2-c2ccccc2)CCCNC1 (stereo unspecified) showed an INHIBITION of 76.7%. In the case of CC1CN(C)CCN1C(=O)Cc1cc(Cl)c2c(c1)OCCO2 (stereo unspecified), the INHIBITION is reported as -23.7%. Compound CN(C)CCN(CC1CCCO1)C(=O)Cc1cn2ccccc2n1 (stereo unspecified) has an INHIBITION of -90.1%. COc1ccc(C2SCC(=O)Nc3ccsc32)cc1OC (stereo unspecified) was tested, and the INHIBITION was -6.6%. Work on CC1(C)CC(N(Cc2ccccc2)Cc2ncc[nH]2)CC(C)(C)N1 yielded an INHIBITION of 70.3%. COc1ncccc1CN1C[C@@H]2COC[C@]2(COCC2CC2)C1 gave an INHIBITION of 33.8%. Work on O=C(c1ccno1)N1CC[C@@H]2CN(C3CCOCC3)CCO[C@@H]2C1 yielded an INHIBITION of -25%. Cc1cc(N2CCN3CCCCC3C2)n2nc(C)c(C)c2n1 (stereo unspecified) was tested, and the INHIBITION was -76.1%. In the case of Cc1nc2c(c(NCc3cc4ccccc4s3)n1)CCNCC2, the INHIBITION is reported as 89.2%. With c1c[nH]c2nc(C3CCCNC3)nc-2c1 (stereo unspecified) the INHIBITION was -172%. COC(=O)NCC(=O)NCC(C)(C)c1cccc(Br)c1 showed an INHIBITION of 84.6%. In the case of CC(C)(C)c1cn2c(n1)C(CNCc1cnn3ccccc13)CCC2 (stereo unspecified), the INHIBITION is reported as 80%. Cc1cn2c(n1)C(CNCc1cccc3c1OCO3)CCC2 (stereo unspecified) was tested, and the INHIBITION was 82.1%. In the case of Cc1nc(CN2CCOC3(CCCC3)C2)oc1C, the INHIBITION is reported as -101%. Compound Cc1cc(C)c(CNc2ncnc3ccsc23)c(=O)[nH]1 has an INHIBITION of -52%. COc1ccc(CNC(Cc2ccsc2)c2ncccc2C)cc1OC (stereo unspecified) gave an INHIBITION of 74.7%. For CN1CCN([C@@H]2CN(C(=O)c3ccnnc3)[C@@H]3CCCO[C@H]23)CC1, the INHIBITION was -103%. Compound Cc1nnc([C@H]2CC[C@@H]3[C@@H](CCN3Cc3c(C)noc3C)O2)o1 has an INHIBITION of -1.83%.
